Screening data deposited in PubChem by National Center for Advancing Translational Sciences (NCATS).
MCF10A rereplic: A quantitative high throughput screen for small molecules that induce DNA re-replication in MCF 10a normal breast cells | MCF 10A DNA re-replication, Hoechst nuclear intensity, 48 h | Potency, µM (top dose mostly 46.1 µM), for the others: at the highest dose activity, positive = re-replication, hits mostly activators | actives 2.9% (n = 350,000) | AID 624296, 2012; note: % of control where 0% means no effect; nearly all actives have a fitted effect of over 50% in size
ELG1 DNA repair: qHTS screen for small molecules that inhibit ELG1-dependent DNA repair in human embryonic kidney (HEK293T) cells expressing luciferase-tagged ELG1. HEK293T ELG1-luciferase reporter, luminescence, 16 h; DNA damage induced by 5-fluorouridine. Potency, µM (top dose mostly 46.1 µM), inactives show at the highest dose activity change, negative = inhibition, actives largely listed as inhibitors. actives 2.3% (n = 330,000); note: % is set by controls: 0 for no effect and ±100 for the full control effect; nearly all actives have a fitted effect of over 55% in size
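Quantitative HTS, concentration-response format. 2,000 cells/well co-treated with 5-fluorouridine and compound, 16 hr in 5% CO2 at 37 °C; ONE-Glo luminescence read after 30 min.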
KB-V1 cytotox: qHTS assay for MDR1-selective chemotherapeutics: Primary screen using the drug-selected MDR subline cells KB-V1; KB-V1 MDR cells viability, CellTiter-Glo, 72 h; Potency, µM (highest dose often 46.1 µM), actives largely listed as cytotoxic; actives 3.4% (n = 400,000); note: % is set by controls: 0 for no effect and ±100 for the full control effect; nearly all actives have a fitted effect of over 60% in size
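In this primary screen, KB-V1 cells overexpressing P-gp are incubated with library compounds (lowest to highest concentration) for 72 h at 37 degrees C before a luminescent ATP viability read.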
KB-3-1 tox: qHTS assay for MDR1-selective chemotherapeutics: Primary screen using the parental adenocarcinoma cell KB-3-1; KB-3-1 viability, CellTiter-Glo ATP luminescence, 72 h; Potency, µM (doses to about 46.1 µM), usual class: cytotoxic; actives 1.4% (n = 400,000); note: % is set by controls: 0 for no effect and ±100 for the full control effect; nearly all actives have a fitted effect of over 60% in size
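Viability of parental KB-3-1 cells, measured by CellTiter-Glo luminescence, followed a 72 h incubation at 37 °C with pinned compounds in phenol-red-free DMEM containing 10% FBS.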
SW480 rerep: A quantitative high throughput screen for small molecules that induce DNA re-replication in SW480 colon adenocarcinoma cells | actives 1.8% (n = 340,000) | Potency, µM (series often up to 46.1 µM), for inactives: at the top dose re-replication activation, most hits filed as activators | SW480 DNA re-replication, Hoechst DNA content imaging, 48 h | AID 624297, 2012; note: % of control where 0% means no effect; nearly all actives have a fitted effect of over 55% in size
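First, 250 cells per well were seeded. Next, compound or vehicle (23 nL) was pinned in, plates sat 48 hr at 37 C. Finally Hoechst was added for 40 min before fluorescence scanning.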
* = called active by the depositor; i = inactive; ? = inconclusive; · = no result given. Hits are enriched below; roughly 8.1% of the tested compounds scored in any of these assays. Calls come from the whole dose curve; as a rule, active = well fitted curve in the direction sought with a large enough effect; inconclusive = small, poorly fitted or top-dose-only effect, or another doubt; inactive = no such curve, though single readings can be large; an effect the other way counts as inactive or inconclusive. Potency is the fitted concentration of half-maximal effect.

SMILES	MCF10A rereplic	ELG1 DNA repair	KB-V1 cytotox	KB-3-1 tox	SW480 rerep
Cc1noc(C)c1C(=O)OCC(=O)Nc1cccc(S(=O)(=O)N(C)C)c1	4%	14%	i	i	2%
O=C(NNC(=O)c1cc(-c2ccc(Cl)cc2Cl)nc2ccccc12)Nc1ccccc1	?	?	23µM*	?	?
O=C1C(C2=NC(C(=O)O)C3C(=O)N(c4ccccc4)C(=O)C23)=C(O)c2ccccc21 (stereo not given)	4%	?	i	i	0%
O=C(Nc1cccc(-c2cccc(Cl)c2)c1)C1CCN(Cc2nccs2)CC1	·	·	?	i	·
Cc1cc(C)c2[nH]c(O)c(N=NC(=S)NCC3CCCO3)c2c1 (stereo not given)	13%	?	?	i	13%
COc1cc(-c2nnc(COc3ccc4ccccc4c3)o2)cc(OC)c1OC	?	?	23µM*	i	-2%
COc1ccc(NC(=O)CN(C)Cc2c(F)cccc2Cl)cc1S(=O)(=O)N1CCCCC1	-1%	?	?	i	1%
COc1ccccc1-c1cc(C(F)(F)F)nc(N2CCCC2)n1	26µM*	17%	i	i	18%
O=c1oc2ccccc2cc1-c1nc2c(s1)CCCC2	1.2µM*	?	?	?	1.2µM*
CCOC(=O)C1CCN(C(=O)c2cc3c(-c4ccc(OC)c(OC)c4)nn(C)c3s2)CC1	4%	?	i	i	-10%
Cc1ccc(C(=O)O)cc1-c1ccc(/C=C2\SC(=O)N(CC(=O)Nc3ccccc3)C2=O)o1	23µM*	-13%	i	i	-26%
COc1ccccc1C=NN=C(NN=Cc1ccccc1OC)NN=Cc1ccccc1OC	26%	·	21µM*	?	?
Cc1ccc(-n2nc3c(c2NC(=O)c2c(-c4ccccc4Cl)noc2C)CS(=O)(=O)C3)c(C)c1	0%	-5%	12µM*	i	0%
CC1CN(C(=O)/C=C/c2ccc([N+](=O)[O-])s2)CC(C)O1 (stereo not given)	?	?	8.2µM*	?	8.2µM*
CC(Sc1nnc(-c2cccs2)n1-c1ccccc1)C(=O)NCc1ccc2c(c1)OCO2 (stereo not given)	-11%	?	8.2µM*	i	13%
COc1ccc(NC(=O)Cc2ccc(-c3ccccc3)cc2)cn1	?	?	13µM*	?	?
COc1cccc2cc(C(=O)NCC3CCCO3)c(=O)oc12 (stereo not given)	-2%	?	i	i	-10%
O=C(O)C1=C(CSc2nnnn2CS(=O)(=O)O)CS[C@@H]2[C@H](NC(=O)[C@H](O)c3ccccc3)C(=O)N12	5%	·	·	·	-5%
Cc1ccc(NC(=O)N(Cc2cccs2)Cc2cc3cc4c(cc3[nH]c2=O)OCO4)cc1	·	21µM*	·	·	·
O=S(=O)(NCC(c1ccco1)N1CCN(c2ccccc2F)CC1)c1ccc2c(c1)OCCO2 (stereo not given)	?	16µM*	?	i	4%
Cc1ccc(C)c(N2CCN(C(=O)C3CCCN(S(=O)(=O)c4c(C)noc4C)C3)CC2)c1 (stereo not given)	9%	15µM*	i	?	3%
CCCc1cc(C(=O)N(C)CC(=O)Nc2ccc(OCC)c(OCC)c2)sc1C	0.46µM*	-22%	?	?	-10%
Clc1ncccc1-c1nc2ccccc2s1	-3%	?	?	i	2%
COCCNC(=O)CN1C(=O)COc2ccc(S(=O)(=O)N3CCCC3)cc21	·	·	i	i	·
Cc1ccc2cccc(O)c2n1	·	·	i	i	·
CC(=O)c1cccc(N=c2scc(-c3ccc(S(=O)(=O)N4CCOCC4)cc3)n2CCO)c1	-2%	?	5.8µM*	i	-1%
O=C(NCC1CCCCC1)C1CCN(C(=O)NC2CCCCC2)CC1	1%	10%	16µM*	i	2%
O=C1CCC2=C1C(c1ccccc1Cl)N=C(Nc1nc3ccccc3o1)N2 (stereo not given)	·	·	i	i	·
OCC1OC(n2cnc3c(=S)nc[nH]c32)CC1O (stereo not given)	?	·	?	?	4%
